High-throughput results: PubChem BioAssay, several laboratories
This excerpt belongs to a sample that is enriched for hits.
CD11b adhes inh = inhibitors of human CD11b/CD18 binding to fibrinogen. 0.54% of 93,000 active. P05107+P11215. AID 1497. K562 CD11b/CD18 adhesion to fibrinogen, ATPlite luminescence; Mn2+ added to activate the integrin. inhibition, % at 10 µM;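 active means primary inhibition of 50% or more at 10 µM, then 40% or more on retest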
CD11b adhes enh = increases human CD11b/CD18 adhesion to fibrinogen | K562 CD11b/CD18 adhesion to fibrinogen, ATPlite luminescence | activation, % at 10 µM | 0.07% of 93,000 active | AID 1499;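 active means 10 µM primary screen giving 50% or more activity, confirmed by 40% or more on retest at that dose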
D1 allo mod = allosteric modulators of human D1 dopamine receptor. 5.9% of 58,000 active. HEK293 D1, CRE-luciferase, dopamine EC30 potentiation; actives deviate in either direction. AID 641. B-score at 10 µM. P21728;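 active means luminescence count or its row- and column-corrected plate score outside the 99.7% band of the plate's sample wells, on either side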
PTK2B oligo ant = antagonists of human Pyk2 oligomerization; Q293 cells, Pyk2 FERM NanoBiT luminescence; hits give low values; z-score (the deposit names both 25 µM and 10 µM); Q14289; 0.83% of 99,000 active;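 active means Z-score of -3 or lower, scaled per plate to the spread of control and sample wells; inactive means z-score above -3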;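 further: negative z-score means lost luminescence so less FERM oligomerization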
FAK blocker = FAK (human) kinase inhibition | biochemical FAK kinase activity assay | inhibition, %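 (tested at 7 µM)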 | 0.84% of 97,000 active | AID 727; in the data active means inhibition above about 19%
DAT uptake mod = human DAT dopamine uptake with cocaine, either direction. Q01959. LLC-PK1 hDAT cells, [14C]-dopamine uptake with cocaine IC80; actives deviate in either direction. B-score at 10 µM. 1.3% of 110,000 active;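 active means Z score or B-score, a plate-position-corrected score, falls beyond the plate's 99.7% confidence bounds, in either direction; inactive means both scores lie inside the 99.7% bounds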
Target sequence (Q01959 whole entry, looked up): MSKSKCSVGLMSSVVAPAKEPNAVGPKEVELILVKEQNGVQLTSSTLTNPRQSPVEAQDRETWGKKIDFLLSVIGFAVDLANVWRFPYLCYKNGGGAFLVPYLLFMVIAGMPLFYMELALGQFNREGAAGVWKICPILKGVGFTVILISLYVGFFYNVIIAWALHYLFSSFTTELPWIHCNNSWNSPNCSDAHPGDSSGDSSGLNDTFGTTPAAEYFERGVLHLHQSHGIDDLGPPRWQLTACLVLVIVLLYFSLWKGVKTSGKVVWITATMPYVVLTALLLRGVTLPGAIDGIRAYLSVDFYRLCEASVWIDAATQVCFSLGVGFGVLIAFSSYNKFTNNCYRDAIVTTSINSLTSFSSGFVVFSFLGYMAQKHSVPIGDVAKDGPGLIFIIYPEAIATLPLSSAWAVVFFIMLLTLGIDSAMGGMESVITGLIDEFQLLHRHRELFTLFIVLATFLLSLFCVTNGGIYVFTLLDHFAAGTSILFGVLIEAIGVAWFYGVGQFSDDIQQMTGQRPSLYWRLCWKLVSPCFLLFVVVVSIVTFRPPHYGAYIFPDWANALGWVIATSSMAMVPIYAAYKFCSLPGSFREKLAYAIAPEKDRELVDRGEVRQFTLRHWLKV
A number is an active result; 0 = inactive; - = no result shown.

SMILES	CD11b adhes inh	CD11b adhes enh	D1 allo mod	PTK2B oligo ant	FAK blocker	DAT uptake mod
CCOC(=O)CCc1cnccc1-c1cccc(OC)c1O	-	-	-	-	-	0
Cc1cc(C)n(-c2nc3ccccc3c(=O)n2OC2CCCCC2)n1	0	0	0	0	0	0
N=C(CC1CC(=O)NC(=O)C1)C1=C(O)CCCC1=O	0	0	-	-	-	-
Cc1ccc(C)c(C(=O)CSc2n[nH]c(C(C)C)n2)c1	0	0	-6	0	0	0
CC1(C)CC(=O)C2=C(C1)Nc1[nH]c(=S)[nH]c(=O)c1C2c1ccccc1 (configuration not stated)	0	0	0	0	0	0
COc1cccc(-c2cc(C(F)(F)F)nc(-n3cncn3)n2)c1	0	0	0	0	0	3.3
FC(F)(F)c1nc(-c2ccncc2)ncc1-c1nnnn1-c1ccccc1	0	0	-	0	0	0
O=C(COC(=O)c1cc[n+]([O-])cc1)NCC12CC3CC(CC(C3)C1)C2	0	0	-	0	0	0
C#Cc1ccc([C@@H]2C=C(C(=O)O)O[C@H](OCC)[C@H]2CCCO)cc1	-	-	-	-	-	0
COc1ccc(N=C2NC(=O)S/C2=C\c2ccc(N(C)C)cc2)cc1	0	0	-	-3.1	0	0
COC(=O)C1=C[C@@H](C(=O)OC)[C@@H]2C3=C(C(=O)[C@@]2(C)NC(=O)c2ccccc2)[C@H](c2ccccc2)n2c(=O)n(-c4ccccc4)c(=O)n2[C@@H]3C1	-	-	-	-	-	0
COc1cccc(COc2ccccc2C2Nc3ccc(Br)cc3C(=O)N2NC(=O)c2ccncc2)c1 (configuration not stated)	-	-	-	0	0	-
Cc1cccc(C(=O)Nc2oc(-c3ccccc3)cc2C#N)c1	0	0	-	0	0	0
C=CCNC(=S)NNC(=O)c1ccccc1	0	0	-	0	0	0
Cc1noc(C)c1CSc1nc2ccccc2c(=O)n1-c1ccccc1	0	0	5.3	0	0	0
O=c1cc(C(Cl)(Cl)Cl)oc2c1ccc1ccccc12	0	0	-	0	0	0
O=C(CSc1n[nH]c(-c2ccc(S(=O)(=O)N3CCCCC3)cc2)n1)Nc1nccs1	0	0	0	0	0	0
Cc1ccc(NC(=O)CSC2=C(C#N)C(c3ccco3)C3=C(CC(C)(C)CC3=O)N2)cc1 (configuration not stated)	0	0	0	-3.4	0	0
CCN(CC)S(=O)(=O)c1ccc(NC(=O)COc2c(OC)cccc2OC)cc1	0	0	0	0	0	0
CCc1cc2c(=O)c(-c3cscn3)coc2c(CN(C)C)c1O	0	0	0	-3.36	0	0
CCOC(=O)N1CCN(C(=O)C2CCCN(Cc3nc(-c4ccc(Cl)cc4)oc3C)C2)CC1 (configuration not stated)	70.5	0	0	-	0	-
COC(=O)C[C@H]1c2cc(C(F)(F)F)ccc2S(=O)(=O)N1C(C)(C)C	-	-	-	-	-	0
Cc1nc(NC(=O)c2csc3ccccc23)sc1C	0	0	-3.45	0	-	0
CCCCCCC(=O)NNC(=O)CC(=O)Nc1ccccc1C(=O)O	0	0	-	0	-	-
Cc1ccc(-c2nc3ccccc3n3nnnc23)cc1	0	0	0	0	0	0
SMILES	CD11b adhes inh	CD11b adhes enh	D1 allo mod	PTK2B oligo ant	FAK blocker	DAT uptake mod
CCn1c(SCC(=O)Nc2nc(-c3ccccc3)cs2)nnc1-c1ccccc1O	0	0	0	-3.13	0	0
CCOC(=O)CCc1c(C)c(C#N)c2nc3ccccc3n2c1-n1ccnc1	0	0	0	0	0	0
C=CCC(NCc1ccco1)c1ccc(OC)c(OC)c1 (configuration not stated)	0	0	-	0	0	-7.49
CCn1c(CNC(=O)COc2ccc(C(C)C)cc2)nnc1SCC(=O)Nc1ccccc1C(C)C	0	0	-	0	0	2.44
C=CCn1c(N)cc(=O)nc1SCC(=O)NC(C)c1ccccc1 (configuration not stated)	0	0	0	0	0	0
O=S(=O)(Nc1ccc(Cc2ccncc2)cc1)c1ccc(Cl)c(Cl)c1	-	-	-	-3.03	0	0
N#CC(c1nc2ccccc2nc1N1CCCCC1)S(=O)(=O)c1ccc(Cl)cc1 (configuration not stated)	0	0	-2.5	-	-	-
COc1ccc(-n2c(C)cc(C(=O)COC(=O)Cn3cnc4ccccc43)c2C)cc1	97.1	0	0	0	0	0
CCOC(=O)CSc1nnc(CSc2nc3sc4c(c3c(=O)[nH]2)CCCC4)n1-c1ccccc1	-	-	-	0	0	1.9
Cc1ccc(NC(=O)c2onc(C)c2Cl)cc1	0	0	-	-	0	-2.6
O=C(NC1=NC2CCCCC2N1)c1ccccc1 (configuration not stated)	0	0	-5.4	0	0	0
CCCCNC(=S)NNC(=O)c1cccnc1	-	-	-	0	0	-8.2
COc1cc(C)c(Br)cc1S(=O)(=O)N1CCCC1	0	0	0	0	0	0
Cc1cc(C(=O)Nc2nc3c(s2)CCCC3)cs1	0	0	-5	0	-	0
c1ccc(-n2nnnc2-c2cnc(-c3ccncc3)nc2-c2cccs2)cc1	-	-	-	0	30.0	0
CC(Oc1ccc(F)cc1)C(=O)Nc1sc2c(c1C(=O)NCc1cccnc1)CCCC2 (configuration not stated)	0	0	-	-3.1	0	0
Cc1oc2c(CN(C)C)c(O)ccc2c(=O)c1-c1cscn1	0	0	0	0	0	0
COc1ccc(Cl)cc1NC(=O)c1nc2nc(C)cc(C(F)F)n2n1	0	0	0	-	0	0
CC1(C)CC(=O)c2cnc(NC(=O)CSc3nc4ccccc4o3)nc2C1	-	-	0	0	0	0
Oc1ccc(N2CCN(C(=S)NCCc3ccccc3)CC2)cc1	0	0	-	0	0	0
COc1cc(OC)cc(C(=O)N2CCC(N3CCCCCC3)CC2)c1	-	-	-	0	0	0
Cc1ccc(-c2[nH]nc3c2C(c2cccnc2)C(C#N)=C(N)O3)cc1 (configuration not stated)	-	-	14	0	0	0
CC(C)(C)NC(=O)CSc1nncn1NCc1ccccc1	0	0	0	0	0	0
Nc1c(C(=O)N2CCCCC2)sc(=S)n1-c1ccccc1	-	-	0	0	0	2.66
O=C1C(N2CCOCC2)=C(n2nnc3ccccc32)C(=O)c2ccccc21	0	0	-	0	0	-3.9
SMILES	CD11b adhes inh	CD11b adhes enh	D1 allo mod	PTK2B oligo ant	FAK blocker	DAT uptake mod
Cc1ccc(S(=O)(=O)NNC(=O)C2Cc3c(ccc4ccccc34)O2)cc1 (configuration not stated)	-	-	-	0	0	-8.5
COc1cc2c(C(=O)N3CCN(C4CCCCC4)CC3)cn(CC(C)C)c(=O)c2cc1OC	0	0	-5.7	-	0	0
COc1ccc(-c2csc(NC(=O)C3CCCCN3S(=O)(=O)c3ccccc3)n2)cc1 (configuration not stated)	0	0	-	-3.4	0	0
COC(=O)[C@H](CCSC)NC(=O)NCc1ccc(S(N)(=O)=O)cc1	0	0	0	0	0	0
COc1ccc(/C=C2\SC(=S)N(Cc3cccnc3)C2=O)cc1C	0	0	-	-	-	-
COc1ccc(CNC(=O)C(C)NC(=O)c2cc3ccccc3o2)cc1 (configuration not stated)	0	0	0	0	0	-1.66
